Assay [1] in a line: viability loss with induced miR-34 in A549 – imaging, A549 dox-inducible miR-34, nuclei and caspase counts, primary screen (AID 1347080;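 active means compounds whose cell count with miR-34 switched on is under 0.7 times the count with it off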). The conditions noted are these: A549 miR-34 inducible, Hoechst nuclei count, 48 h.
Assay [2] can be described thus: MELAS cybrid and Rieske KO viability enhancers – cell-based, MELAS cybrids, Rieske KO mouse fibroblasts, CellTiter-Glo, primary screen (AID 1508586).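 Further: z relative to plate mean and SD of compound and empty wells.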 The conditions noted are these: low glucose. In general terms: Cellular ATP, detected with luciferase, serves as a proxy for viable cell number.
The mark [3] stands for this setting: stronger effect = lower value, cell number ratio, induced over uninduced.
Where [4] appears, read: measured here: relative caspase fold change +Dox/-Dox.
Where [5] appears, read: measured here: total cells with miR-34 induction, stronger effect = lower value.
Setting [6] is: measured here: total cells without miR-34 induction.
[7] abbreviates: MELAS cybrid survival, CellTiter-Glo 48 h, stronger effect = higher value.
The mark [8] stands for this setting: Rieske KO mouse fibroblast survival, CellTiter-Glo 72 h.

Structures are written as SMILES. Calls of active or inactive are those of the source.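 How the source made its calls, unless noted: active means mean z-score across replicates of 1.96 or higher in either the MELAS or the Rieske mutant cell line; inactive means the rest.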
Further: test concentration not given here.

As to `CC(Cc1cc2c(c(C(N)=O)c1)N(CCCO)CC2)NCCOc1ccccc1OCC(F)(F)F` (stereo not drawn), the results for the fold change in assay [1] (setting [3]) and in assay [1] (setting [4]) were 0.869 (inactive) and 0.814, respectively. In addition, the cell count in assay [1] (setting [5]) amounted to 6950; in assay [1] (setting [6]), 8000. Besides, the z-score in assay [2] (setting [7]) was -0.42 (inactive); in assay [2] (setting [8]) it was -0.511.
With `CNC(=O)C(c1ccccc1)N1CCc2cc(OC)c(OC)cc2C1CCc1ccc(C(F)(F)F)cc1` (stereo not drawn), the fold change in assay [1] (setting [3]) is 1.06 (inactive); in assay [1] (setting [4]), 0.482. The results for the cell count in assay [1] (setting [5]) and in assay [1] (setting [6]) were 6530 and 6180, respectively. Further, the results for the z-score in assay [2] (setting [7]) and in assay [2] (setting [8]) were -0.149 (inactive) and 0.101, respectively.
Turning to `CC(C)CN(CC(O)C(Cc1ccccc1)NC(=O)OC1CCOC1)S(=O)(=O)c1ccc(N)cc1` (stereo not drawn), the fold change in assay [1] (setting [3]) is 0.88 (inactive); in assay [1] (setting [4]), 0.898. The cell count in assay [1] (setting [5]) turned out to be 7780; in assay [1] (setting [6]), 8840. Besides, the z-score in assay [2] (setting [7]) was -0.312 (inactive); in assay [2] (setting [8]), 0.463.
In the case of `CS(=O)(=O)c1ccc(C(O)C(CO)NC(=O)C(Cl)Cl)cc1` (stereo not drawn), the results for the fold change in assay [1] (setting [3]) and in assay [1] (setting [4]) were 0.959 (inactive) and 1.06, respectively. For the same compound, the cell count came to 8650 in assay [1] (setting [5]) and 9010 in assay [1] (setting [6]). Moreover, the figures for the z-score in assay [2] (setting [7]) and in assay [2] (setting [8]) were -0.348 (inactive) and 0.589, respectively.
For `Cc1nc(Nc2n[nH]c3c2CN(C(=O)NC(CN(C)C)c2ccccc2)C3(C)C)c2sccc2n1` (stereo not drawn), the fold change in assay [1] (setting [3]) was 1.06 (inactive); in assay [1] (setting [4]) it was 0.274. Besides, the cell count in assay [1] (setting [5]) came to 1510; in assay [1] (setting [6]), 1420. Also, the z-score is 0.106 (inactive) in assay [2] (setting [7]) and -7.7 in assay [2] (setting [8]).
With `C[C@H]1CC[C@H]2[C@@H](C)C(OC(=O)CCC(=O)O)O[C@H]3O[C@@]4(C)CC[C@@H]1[C@]32OO4` (stereo partly drawn), the fold change was 0.953 (inactive) in assay [1] (setting [3]) and 0.708 in assay [1] (setting [4]). The cell count in assay [1] (setting [5]) amounted to 4220; in assay [1] (setting [6]), 4430. Besides, the z-score in assay [2] (setting [7]) was -0.298 (inactive); in assay [2] (setting [8]) it was -0.0832.
Turning to `O=C1c2ccc(Nc3ccc(F)cc3F)cc2CCc2ccc(OCC(O)CO)cc21` (stereo not drawn), the fold change was 0.924 (inactive) in assay [1] (setting [3]) and 0.413 in assay [1] (setting [4]). Also, the cell count in assay [1] (setting [5]) stood at 6890; in assay [1] (setting [6]), 7450. Also, the z-score in assay [2] (setting [7]) was -0.55 (inactive); in assay [2] (setting [8]), 0.56.
With `CC(=NNC(=S)N1CCC1)c1ccccn1`, the fold change was 0.887 (inactive) in assay [1] (setting [3]) and 0.742 in assay [1] (setting [4]). For the same compound, the cell count in assay [1] (setting [5]) stood at 1950; in assay [1] (setting [6]), 2200. The z-score in assay [2] (setting [7]) is 7.64 (active); in assay [2] (setting [8]), -5.36.
Consider `CC(C)(C(=O)NCC(F)(F)C(F)(F)F)C(=O)NC1C(=O)Nc2ccccc2-c2ccccc21` (stereo not drawn), for which the fold change in assay [1] (setting [3]) is 0.97 (inactive); in assay [1] (setting [4]) it was 0.87. Also, the cell count in assay [1] (setting [5]) worked out at 7630; in assay [1] (setting [6]) it was 7860. Moreover, the z-score in assay [2] (setting [7]) is -0.378 (inactive); in assay [2] (setting [8]) it was 0.321.
Regarding `OCC(CO)NC1C[C@@](O)(CO)C(O)C(O)C1O` (stereo partly drawn), the fold change was 0.838 (inactive) in assay [1] (setting [3]) and 1.1 in assay [1] (setting [4]). Moreover, the cell count in assay [1] (setting [5]) turned out to be 8490; in assay [1] (setting [6]), 10100. Moreover, the z-score is -0.052 (inactive) in assay [2] (setting [7]) and -0.122 in assay [2] (setting [8]).
For the compound `O=C(C=Cc1ccc(CN(CCO)CCc2c[nH]c3ccccc23)cc1)NO`, the fold change in assay [1] (setting [3]) was 0.866 (inactive); in assay [1] (setting [4]) it was 0.616. Moreover, the cell count in assay [1] (setting [5]) was determined as 944; in assay [1] (setting [6]) it was 1090. Besides, the z-score in assay [2] (setting [7]) was -0.188 (inactive); in assay [2] (setting [8]) it was -2.63.
Turning to `CC(NC(=O)C(O)C(C)C)C(=O)NC1C(=O)N(C)CCc2ccccc21` (stereo not drawn), the fold change was 0.932 (inactive) in assay [1] (setting [3]) and 0.791 in assay [1] (setting [4]). For the same compound, the cell count was 7480 in assay [1] (setting [5]) and 8020 in assay [1] (setting [6]). The z-score in assay [2] (setting [7]) is -0.185 (inactive); in assay [2] (setting [8]), -1.14.
As for `CC(CCC(=O)O)[C@H]1CC[C@H]2[C@@H]3C(O)C[C@@H]4CC(O)CC[C@]4(C)[C@@H]3CC[C@]12C` (stereo partly drawn), the fold change in assay [1] (setting [3]) is 0.91 (inactive); in assay [1] (setting [4]), 1.28. The cell count in assay [1] (setting [5]) was 8880; in assay [1] (setting [6]), 9760. Moreover, the z-score was -0.306 (inactive) in assay [2] (setting [7]) and 0.756 in assay [2] (setting [8]).
For `CC(=O)Nc1cccc2c1c(Sc1ccc(Cl)cc1)c(C)n2CC(=O)O`, the fold change is 0.864 (inactive) in assay [1] (setting [3]) and 0.281 in assay [1] (setting [4]). In addition, the cell count in assay [1] (setting [5]) turned out to be 7890; in assay [1] (setting [6]) it was 9130. The z-score is -0.287 (inactive) in assay [2] (setting [7]) and -2.23 in assay [2] (setting [8]).
Consider `CC(C)NCC(C(=O)N1CCN(c2ncnc3c2C(C)CC3O)CC1)c1ccc(Cl)cc1` (stereo not drawn), for which the figures for the fold change in assay [1] (setting [3]) and in assay [1] (setting [4]) were 1.1 (inactive) and 0.724, respectively. Moreover, the cell count in assay [1] (setting [5]) was 7580; in assay [1] (setting [6]), 6900. Also, the z-score in assay [2] (setting [7]) was -0.408 (inactive); in assay [2] (setting [8]), 0.0437.
Take `O=C(CCCS)NC1CCN(C(=O)COc2ccc(Cl)cc2Cl)CC1`: the fold change in assay [1] (setting [3]) is 0.885 (inactive); in assay [1] (setting [4]), 0.313. The cell count in assay [1] (setting [5]) was 7910; in assay [1] (setting [6]), 8940. Further, the z-score in assay [2] (setting [7]) was -0.37 (inactive); in assay [2] (setting [8]), 1.05.
As to `Cc1[nH]nc2ccc(-c3cncc(OCC(N)Cc4ccccc4)c3)cc12` (stereo not drawn), the fold change was 1.1 (inactive) in assay [1] (setting [3]) and 0.572 in assay [1] (setting [4]). Further, the cell count in assay [1] (setting [5]) was 1470; in assay [1] (setting [6]), 1330. The z-score in assay [2] (setting [7]) was 1.05 (inactive); in assay [2] (setting [8]) it was -3.52.
In the case of `CCCC1CC(C(=O)NC(C(C)O)[C@@H]2OC(SC)C(O)C(O)C2O)N(C)C1` (stereo partly drawn), the figures for the fold change in assay [1] (setting [3]) and in assay [1] (setting [4]) were 0.883 (inactive) and 0.66, respectively. The cell count amounted to 9270 in assay [1] (setting [5]) and 10500 in assay [1] (setting [6]). For the same compound, the z-score in assay [2] (setting [7]) is -0.388 (inactive); in assay [2] (setting [8]), -0.162.
As for `C=C[C@@]1(C)CC(=O)[C@@]2(O)[C@@]3(C)C(O)CCC(C)(C)[C@@H]3C(O)C(OC(C)=O)[C@@]2(C)O1` (stereo partly drawn), the fold change was 0.968 (inactive) in assay [1] (setting [3]) and 1.19 in assay [1] (setting [4]). In addition, the cell count in assay [1] (setting [5]) came out at 8540; in assay [1] (setting [6]), 8820. Moreover, the values for the z-score in assay [2] (setting [7]) and in assay [2] (setting [8]) were 0.411 (inactive) and -0.394, respectively.
In the case of `O=C1NC(=O)C(=Cc2ccc3c(c2)OC(F)(F)O3)S1`, the fold change in assay [1] (setting [3]) was 0.912 (inactive); in assay [1] (setting [4]), 0.633. Moreover, the cell count in assay [1] (setting [5]) came to 8930; in assay [1] (setting [6]), 9790. Besides, the z-score in assay [2] (setting [7]) is -0.318 (inactive); in assay [2] (setting [8]) it was -0.248.
On to `CC1CNc2c(cccc2S(=O)(=O)N[C@@H](CCCN=C(N)N)C(=O)N2CCC(C)CC2C(=O)O)C1` (stereo partly drawn), for which the fold change in assay [1] (setting [3]) is 0.97 (inactive); in assay [1] (setting [4]), 0.669. Also, the cell count in assay [1] (setting [5]) is 7750; in assay [1] (setting [6]), 7990. In addition, the z-score in assay [2] (setting [7]) is -0.261 (inactive); in assay [2] (setting [8]), -0.0788.
With `O=S(=O)(NCCNCC=Cc1ccc(Br)cc1)c1cccc2cnccc12`, the values for the fold change in assay [1] (setting [3]) and in assay [1] (setting [4]) were 0.834 (inactive) and 0.904, respectively. In addition, the cell count was determined as 8100 in assay [1] (setting [5]) and 9710 in assay [1] (setting [6]). Further, the z-score in assay [2] (setting [7]) is -0.305 (inactive); in assay [2] (setting [8]), 0.0221.
Turning to `CC(=Cc1ccccc1)C=C1SC(=S)N(CC(=O)O)C1=O`, the fold change was 0.909 (inactive) in assay [1] (setting [3]) and 0.759 in assay [1] (setting [4]). For the same compound, the cell count in assay [1] (setting [5]) was found to be 8290; in assay [1] (setting [6]) it was 9130. For the same compound, the z-score in assay [2] (setting [7]) was -0.0963 (inactive); in assay [2] (setting [8]), 0.707.

These data come from PubChem BioAssay.
